In the library only some 8.9% were active in any assay of this set; here they are far more common.
MCF10A rerep: induces DNA re-replication in MCF 10a normal breast cells. MCF 10A DNA re-replication, Hoechst nuclear intensity, 48 h. AID 624296. Potency, µM (series often up to 46.1 µM), inactives show at the top dose activity, positive = re-replication, hits mostly activators. 2.9% of 350,000 active; further: potency means the concentration at half of the fitted maximal effect; % of control where 0% means no effect; nearly all actives have a fitted effect of over 50% in size
D3 antag: blocks the human D3 dopamine receptor | P35462 | max response, negative = inhibition, % | D3R cells, DiscoveRx beta-arrestin luminescence, antagonist mode; active compounds read low | 2.5% of 360,000 active; in the data active means max response below about -50%; inconclusive means no clear call, values can overlap the other calls; further: on the % scale 0 is the no-effect control and ±100 the full control effect
Target sequence (P35462 whole entry, looked up): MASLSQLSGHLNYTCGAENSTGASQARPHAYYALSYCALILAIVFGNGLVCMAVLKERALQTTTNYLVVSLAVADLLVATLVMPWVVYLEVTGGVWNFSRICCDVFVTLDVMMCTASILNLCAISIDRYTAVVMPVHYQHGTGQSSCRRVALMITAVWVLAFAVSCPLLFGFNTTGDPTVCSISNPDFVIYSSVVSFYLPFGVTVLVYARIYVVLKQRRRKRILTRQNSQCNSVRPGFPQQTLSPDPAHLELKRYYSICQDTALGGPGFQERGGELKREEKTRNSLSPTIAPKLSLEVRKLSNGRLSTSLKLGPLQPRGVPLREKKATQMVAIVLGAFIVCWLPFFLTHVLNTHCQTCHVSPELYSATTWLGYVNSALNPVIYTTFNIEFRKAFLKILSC
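Cells expressing the human receptor were seeded at 1500 cells/well, incubated overnight at 37 degrees C in 5% CO2, then exposed to library compounds with dopamine controls for 90 minutes at 37 degrees C before luminescent detection.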
D3 ag: activates the human D3 dopamine receptor | D3R DiscoveRx beta-arrestin cells, luminescence, 90 min | max activation, % | 0.58% of 410,000 active | AID 652048; in the data active means max activation above about 30%; further: 0% is about no effect
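Agonist-mode cell screen: cells plated at 1500/well and incubated overnight at 37 °C, then exposed to library compounds for 90 min at 37 °C. Detection reagent was added for 30–60 min at room temperature, and luminescence was read.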
KB-V1 MDR tox: kills drug-selected multidrug resistant KB-V1 cells | 3.4% of 400,000 active | KB-V1 MDR cells viability, CellTiter-Glo, 72 h | Potency, µM (titrated, usually from 46.1 µM), hits mostly cytotoxic | AID 1347076; further: potency means the concentration at half of the fitted maximal effect; on the % scale 0 is the no-effect control and ±100 the full control effect; nearly all actives have a fitted effect of over 60% in size
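Readout: CellTiter-Glo luminescence, 10 min after addition. Cells: KB-V1 MDR subline, 72 h at 37 degrees C with compound. Analysis: corrected, normalized data fitted to concentration-effect curves.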
KB-3-1 tox: KB-3-1 parental cell cytotoxicity | KB-3-1 viability, CellTiter-Glo ATP luminescence, 72 h | 1.4% of 400,000 active | Potency, µM (titrated, usually from 46.1 µM), actives largely listed as cytotoxic; further: potency means the concentration at half of the fitted maximal effect; on the % scale 0 is the no-effect control and ±100 the full control effect; nearly all actives have a fitted effect of over 60% in size
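Parental KB-3-1 adenocarcinoma cells in phenol-red-free DMEM with 10% FBS were pin-treated with compounds at several concentrations, incubated 72 h at 37 °C, and viability read by CellTiter-Glo luminescence; concentration-effect curves were fitted after normalization.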
SW480 rerep: inducers of DNA re-replication in SW480 colon cancer cells. Potency, µM (highest dose often 46.1 µM), without a hit: top-dose re-replication activation, actives largely listed as activators. 1.8% of 340,000 active. SW480 DNA re-replication, Hoechst DNA content imaging, 48 h; further: potency means the concentration at half of the fitted maximal effect; % of control where 0% means no effect; nearly all actives have a fitted effect of over 55% in size
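Readout is total intensity of Hoechst-stained nuclei, excited at 405 nm and collected at 500-530 nm. Compound treatment lasted 48 hr at 37 C in 5% CO2 before staining.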
Starred values were filed as active, the others as inactive. Unless noted, the call rests on the fitted dose curve; in most records, active means well fitted curve in the direction sought with a large enough effect; inconclusive means small, poorly fitted or top-dose-only effect, or another doubt; inactive means no such curve, though single readings can be large; an effect the other way counts as inactive or inconclusive.

For Cc1ccc(C(=O)NC(=C(Cl)Cl)S(=O)(=O)c2ccc(C)cc2)cc1 the results were MCF10A rerep 13µM*, D3 antag -25, D3 ag -13, KB-V1 MDR tox inactive, KB-3-1 tox inactive and SW480 rerep inconclusive.
Screening Cc1cc(C(C)(C)C)cc(S(=O)(=O)Nc2cccc(C(=O)O)c2)c1C returned MCF10A rerep -2%, D3 antag 43, D3 ag 1, KB-V1 MDR tox inactive, KB-3-1 tox inactive and SW480 rerep -2%.
`Cc1ccc(CNCC(O)(c2ccccc2)c2ccc(F)cc2)cc1` (centres undefined) gave MCF10A rerep 21%, D3 antag 10, D3 ag 3, KB-V1 MDR tox 18µM*, KB-3-1 tox inactive and SW480 rerep 4%.
Screening CCOc1cccc(NC(=O)C2CC(=O)N(C)C2)c1 (centres undefined) returned MCF10A rerep inconclusive, D3 antag -77*, D3 ag 14, KB-V1 MDR tox inactive, KB-3-1 tox inactive and SW480 rerep 16%.
For O=C(N/N=C\c1cn[nH]c1-c1ccccc1)c1ccc([N+](=O)[O-])cc1 the results were MCF10A rerep 3%, D3 antag -17, D3 ag -9, KB-V1 MDR tox inactive, KB-3-1 tox inconclusive and SW480 rerep 4.1µM*.
Screening O=C(O)c1cccc(S(=O)(=O)N2CCC(n3nnc4cc(C(F)(F)F)ccc43)CC2)c1 returned MCF10A rerep 6%, D3 antag -76*, D3 ag -14, KB-V1 MDR tox inactive, KB-3-1 tox inactive and SW480 rerep -4%.
For CCOC(=O)c1c(NC(=O)c2cc3nc(-c4ccc(Br)cc4)cc(C(F)(F)F)n3n2)sc(C(C)=O)c1C the results were D3 ag 0.
For CCOc1ccc(CNC(=O)c2ccc3nc(N4CCOCC4)sc3c2)cc1 the results were MCF10A rerep 2%, D3 antag -28, D3 ag 5, KB-V1 MDR tox inactive, KB-3-1 tox inactive and SW480 rerep 3%.
For COc1ccc(CCCC(=O)NCc2ccccc2)cc1C the results were MCF10A rerep 8.2µM*, D3 antag -5, D3 ag -4, KB-V1 MDR tox 6.5µM*, KB-3-1 tox inconclusive and SW480 rerep inconclusive.
Screening COc1ccc(N2CC(NC(=O)c3ccco3)CC2=O)cc1OC (centres undefined) returned D3 ag 5, KB-V1 MDR tox inactive and KB-3-1 tox inactive.
CC1=NN(C(=O)c2ccncc2)C(=O)C1N=Nc1ccc2ccccc2c1 (centres undefined) was read as MCF10A rerep 12%, D3 antag -6, D3 ag -15, KB-V1 MDR tox 6.5µM*, KB-3-1 tox inconclusive and SW480 rerep 24%.
Screening O=C(Cc1cccs1)Nc1ccc(-c2nnc(-c3ccccc3)o2)cc1 returned MCF10A rerep -3%, D3 antag 11, D3 ag 6, KB-V1 MDR tox inactive, KB-3-1 tox inactive and SW480 rerep -3%.
For Cc1ccc(-c2cc(C(=O)Nc3ccccc3C)c3ccccc3n2)o1 the results were MCF10A rerep inconclusive, D3 antag -23, D3 ag -1, KB-V1 MDR tox inactive, KB-3-1 tox inactive and SW480 rerep 1%.
Screening O=C(Nc1ccc(Cl)c(C(F)(F)F)c1)C1CCCN(S(=O)(=O)c2cccc3cccnc23)C1 (centres undefined) returned D3 ag 12, KB-V1 MDR tox inactive and KB-3-1 tox inactive.
For COc1ccc(CNC(=S)N2CCN(Cc3ccccc3)CC2)cc1 the results were MCF10A rerep 25%, D3 antag -25, D3 ag -5, KB-V1 MDR tox 16µM*, KB-3-1 tox inactive and SW480 rerep inconclusive.
